HCV inhibitor: qHTS Assay for Inhibitors of Hepatitis C Virus (HCV); Huh7.5.1 HCVcc-Cre infection, luciferase reporter, 44 h; Potency, µM (doses to about 41.8 µM), without a hit: top-dose activity change, negative = inhibition, actives largely listed as inhibitors; 3.4% of 340,000 active; AID 651820, 2012; also: potency is read from the fitted curve at half-maximal effect
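Reporter virus HCVcc-Cre (~0.5 moi) infects cells exposed to compound; seeding density 1,000 cells/well with 4 h settling beforehand. Luminescence, 15 sec read, taken 44 h post-infection following a 15 min RT substrate incubation.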
Pf growth 96h: Primary qHTS for delayed death inhibitors of the malarial parasite plastid, 96 hour incubation; P. falciparum luciferase reporter growth, 96 h; Potency, µM (titrated, usually from 28.7 µM), without a hit: at the highest dose activity change, negative = inhibition, hits mostly inhibitors; 6.9% of 320,000 active; AID 504834, 2011; also: potency is read from the fitted curve at half-maximal effect
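P. falciparum expressing integrated firefly luciferase grown in erythrocytes (2% hematocrit, 0.05% parasitemia final) with compounds for 96 hours at 37 C, 5% CO2. Growth inhibition read as loss of luminescence after adding luciferase detection reagent.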
LASV entry inh: qHTS for Inhibitors of binding or entry into cells for Lassa Virus; Lassa virus pseudotype entry inhibition, cell reporter; Potency, µM (top dose mostly 37.9 µM), without a hit: at the top dose activity change, negative = inhibition, usual class: inhibitors; 1.2% of 300,000 active; AID 540256, 2011; calls by dose curve; tested in HEK293 cells; also: potency is read from the fitted curve at half-maximal effect; nearly all actives have a fitted effect of over 50% in size
HCMV inh: qHTS Assay for inhibitors of the human cytomegalovirus (HCMV); HFF cells, HCMV-luciferase reporter, 72 h; active compounds read low; 4.5% of 410,000 active; activity change, negative = inhibition, % at 57.5 µM; AID 1259415, 2018; in the data active = activity change below about -60%; inconclusive = no clear call, values can overlap the other calls; inactive = above about -39%
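Inhibition of viral replication was scored as loss of reporter luminescence in HFFs infected with HCMV-luciferase (MOI 1 PFU/cell) for 72 h; compounds tested at 2 doses, normalized to buffer and Salinomycin controls.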
Pf growth 48h: Primary qHTS for delayed death inhibitors of the malarial parasite plastid, 48 hour incubation | Potency, µM (series often up to 28.7 µM), inactives show at the top dose activity change, negative = inhibition, actives largely listed as inhibitors | 5.9% of 310,000 active | AID 504832, 2011 | P. falciparum luciferase growth in erythrocytes, 48 h; also: potency is read from the fitted curve at half-maximal effect
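A one-generation exposure of luciferase-tagged malaria parasites in RPMI 1640/Albumax erythrocyte culture, 37 C and 5% CO2. Inhibition is inferred from decreased luminescence after adding detection reagent.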
Marburg entry inh: qHTS for inhibitors of binding or entry into cells for Marburg Virus. Marburg virus pseudotyped entry inhibition, cell reporter. Potency, µM (titrated, usually from 37.8 µM), for the others: at the highest dose activity change, negative = inhibition, hits mostly inhibitors. 1.8% of 300,000 active. AID 540276, 2011; calls by dose curve; tested in HEK293 cells; also: potency is read from the fitted curve at half-maximal effect
The depositor's hits bear a star; ? = inconclusive; · = no result given; ! = repeats disagree; [ ] = another dose, or the depositor's remark. A selection: hits, their analogues and other compounds. The true share with any hit is near 14%. Unless noted, calls follow the shape of the dose curve; as a rule, active = well fitted inhibition curve with a large enough effect; inconclusive = small, poorly fitted or top-dose-only effect, or another doubt; inactive = no such curve, though single readings can be large or run the other way. % is scaled to controls: 0 for no effect and ±100 for the full control effect.

SMILES | HCV inhibitor | Pf growth 96h | LASV entry inh | HCMV inh | Pf growth 48h | Marburg entry inh
Cc1ccc(-n2nc(C)c3c(C(=O)Nc4ccc(Br)c(C)c4)cc(C)nc32)cc1 | · | · | 5%[46.1 µM] | 9 | · | ·
Cc1c(C#N)c(NC(=O)CCl)n(Cc2ccccc2)c1C | ? | 19µM* | ? | ? | ? | ?
CCOc1ccc(S(=O)(=O)NCCC(=O)NCC2COc3ccccc3O2)cc1 (centres undefined) | -6% | -3% | · | 5 | ? | ·
O=C(c1cc(-c2ccncc2)nc2ccc(Br)cc12)N1CCN(c2ccccn2)CC1 | -3% | · | ? | 41 | -13% | 5.6µM*
Cc1scc(C(=O)N/N=C/c2ccc(OCC(C)C)cc2)c1C | ? | 12µM* | ? | -1 | · | ?
O=C(CSc1nc2ccccc2s1)N1c2ccccc2Sc2ccc(C(F)(F)F)cc21 | ? | ? | -24% | -3 | 15µM* | ?
CC(=O)NNC(=O)c1[nH]c2ccc(Cl)cc2c1-c1ccccc1 | 9% | 19% | · | -4 | 5% | ·
Cn1c(=O)c2c(nc(CN3CCc4ccccc4C3)n2Cc2ccccc2)n(C)c1=O | 13µM* | 12µM* | -29% | -19 | 13µM* | ?
CCOc1cc(C(=O)N/N=C/c2ccoc2)cc(OCC)c1OCC | -16% | ? | · | -88* | -8% | ·
COc1ccc(-c2noc(N(c3cccc(Cl)c3)c3nc(-c4ccc(OC)c(OC)c4)no3)n2)cc1OC | · | · | -4%[46.1 µM] | 16 | · | 6%[46.1 µM]
CC1(C)CC(=O)c2cnc(NCC3CCCO3)nc2C1 (centres undefined) | 17% | · | 12% | 14 | 26% | ?
CCOC(=O)C1CCN(c2cc3c(cc2NC(=O)c2ccc(OC)c(OC)c2)n(C)c(=O)n3C)CC1 | ? | ? | ? | 0 | 8.3µM* | 2%[46.1 µM]
COc1ccc(Cn2cnc3cnc(Nc4ccc(NC(C)=O)cc4)cc32)cc1OC | · | · | · | -72* | · | ·
COC(=O)[C@@]12CCCN1[C@H](c1ccc(-c3ccc(OC)cc3)c(OC)c1)[C@H]1C(=O)N(C)C(=O)[C@H]12 | -4% | ? | · | -19 | 8.3µM* | ·
FC(F)(F)c1cc(-c2ccc(Cl)cc2)nc(NCc2cccnc2)n1 | 11µM* | · | -26% | -27 | 3.7µM* | -21%
COc1ccc(CNC(=S)Nc2ccccc2)cc1 | -17% | 13µM* | 22% | -23 | ? | 1%
CCOC(=O)Cn1nc(C)c2ccccc2c1=O | 9% | · | -1% | 12 | 16% | -11%
COCCCn1c(N)c(C(=O)OC(C)COC)c2nc3ccccc3nc21 (centres undefined) | -3% | ? | 0% | -10 | -9% | -8%
COC(=O)c1cc(NC(=O)CN(c2ccccc2)S(=O)(=O)N(C)C)ccc1Cl | · | · | -13%[46.1 µM] | 7 | · | ?
OC1(c2cccc(C(F)(F)F)c2)CCNCC1 | 2% | 13µM* | -2% | 22 | -1% | -24%
Cc1ccc(-n2c(SCC(=O)N3CCN(c4ccccn4)CC3)nnc2N2CCCC2)cc1 | 11% | 8.3µM* | 17% | ? | 9.3µM* | ?
CCN(CC(=O)Nc1ccc(OC)cc1)C(=O)Cc1ccc(OC)c(S(=O)(=O)N2CCOCC2)c1 | 6% | -26% | · | 41 | -24% | ·
CCNC(=O)CC1C(=O)N(c2ccc(C)cc2)C(=O)N1CCC(C)C (centres undefined) | 20% | 12µM* | -9% | 33 | 14% | -4%
CSc1ccc2c(c1)C(N1CCN(C)CC1)Cc1ccccc1S2 (centres undefined) | ? | ? | 18µM* | -75*! | ? | 6.3µM*
CCOc1ccccc1NC(=O)COC(=O)CCOc1cc(C)ccc1C | 0% | 12% | -2% | -15 | -17% | 2%
SMILES | HCV inhibitor | Pf growth 96h | LASV entry inh | HCMV inh | Pf growth 48h | Marburg entry inh
COC(=O)c1c(N)n(CCCN2CCOCC2)c2nc3ccccc3nc12 | 6% | 9.3µM* | 10% | -13 | ? | 9%
Cc1nn(CC(=O)NCc2ccc(F)cc2)c2ccccc12 | · | · | 0%[46.1 µM] | 23 | · | -8%[46.1 µM]
CC12CCC(=O)N1C(C(=O)Nc1ccc(Cl)c(S(=O)(=O)N3CCCCC3)c1)CS2 (centres undefined) | ? | ? | -25% | -31 | -23% | ?
COc1ccc(CNC(=O)c2c(N)n(CCCN3CCOCC3)c3nc4ccccc4nc23)cc1 | ? | ? | 23µM* | -26 | · | 16µM*
Cc1c(C)c2ccc(OC(C)C(=O)N3CC[C@@]4(O)CCCC[C@H]4C3)cc2oc1=O (some centres undefined) | ? | 9.3µM* | · | 15 | 12% | ·
O=C(COc1ccccc1)Nc1cc(C(F)(F)F)ccc1N1CCCC1 | ? | -6% | ? | ? | ? | ?
Cc1ccc(S(=O)(=O)NC(=O)ON=Cc2ccc3c(c2)OCO3)cc1 | · | · | · | -98* | · | ·
CCOC(=O)c1cc2c(ccn2C)n1Cc1ccc(Cl)cc1 | 6% | 0% | -3% | 46 | 13% | 0%
O=C(NCCc1ccccc1)C1CC(=O)N(c2ccc3c(c2)OCCO3)C1 (centres undefined) | ? | -2% | 25% | 18 | ? | 11%
C=CC[C@@H](Cc1ccc(F)cc1)C(=O)OC[C@H]1CCCN1C(=O)[C@@H](CC=C)CC(=O)N(CCO)Cc1ccccc1 | ? | · | · | 0 | · | ·
CC(C)C(N)c1csc(Nc2ccc(C(=O)NCCCO)cn2)n1 (centres undefined) | · | · | · | -14 | · | ·
COc1ccc(-n2c(CN3CCN(c4ccc(F)cc4)CC3)nc3ccc([N+](=O)[O-])cc3c2=O)c(OC)c1 | -30% | 1% | ? | -92* | · | -21%[46.1 µM]
CCC(Oc1ccccc1F)C(=O)N1CCC(c2nc3ccccc3s2)CC1 (centres undefined) | · | · | -4%[46.1 µM] | -27 | · | ?
C[C@H](CO)NS(=O)(=O)c1cc(Cl)ccc1F | · | · | 5%[46.1 µM] | · | · | ·
Cc1nn(-c2ccc(N3CCOCC3)nn2)c(C)c1CCC(=O)Nc1ccc(F)cc1F | · | · | 12%[46.1 µM] | 14 | · | ·
COc1cc(CCNC2=CC(=O)c3ncccc3C2=O)ccc1O | ? | · | ? | 0 | · | ?
CC(C)CCCCCCCCCCCCC(=O)NCC(=O)NC1C(C)OC(Nc2ncnc3nc[nH]c23)C(O)C1O (centres undefined) | 1µM* | · | 0.079µM* | -96* | · | ?
Cc1ccc(Nc2cc(C)nc3ncnn23)cc1 | 6% | ? | -1% | 35 | 3.7µM* | 6%

High-throughput results deposited in PubChem by National Center for Advancing Translational Sciences (NCATS).
